Measurements published in the supplement of paper PMC6555819.

Tests used:
Assay in all cases: PBM binding z-score (relative to random genomic background probes); higher = stronger binding; sequences stand for … in GC…GCGATTGACAGCGTAGAATGAAGG
[1] = test system: FXR:RXRa (NR concentration 270 nM, RXRa partner concentration 90 nM)
Summary of the method: (§1)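 Custom Agilent 4×180K protein-binding microarrays carried double-stranded probes. Their 34-nt variable regions held direct-repeat seeds, single-nucleotide variants, half-site ablations and random human genomic background sequences. Arrays were incubated 1 h with ligand-free nuclear receptor dimers in PBS pH 7.4, 2% milk, 0.02% Triton X-100, 1 mM DTT, 0.2 mg/mL BSA and 0.4 mg/ml salmon testes DNA. Antibodies against each partner (one per run) detected binding, and scanned fluorescence was regression-normalized. Binding z-scores use random background probes as reference.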

[2] = test system: LXRa:RXRa (NR concentration 270 nM, RXRa partner concentration 90 nM)
Summary of the method: as §1

[3] = test system: LXRa homodimer (NR concentration 270 nM)
Summary of the method: as §1

[4] = test system: LXRb:RXRa (NR concentration 270 nM, RXRa partner concentration 90 nM)
Summary of the method: as §1

[5] = test system: LXRb homodimer (NR concentration 270 nM)
Summary of the method: as §1

[6] = test system: PPARa:RXRa (NR concentration 270 nM, RXRa partner concentration 90 nM)
Summary of the method: as §1

[7] = test system: PPARg:RXRa (NR concentration 180 nM, RXRa partner concentration 90 nM)
Summary of the method: as §1

[8] = test system: PPARg:RXRa 270nM:90nM, anti-RXR (NR concentration 270 nM, RXRa partner concentration 90 nM)
Summary of the method: as §1

[9] = test system: PPARg:RXRa 30nM:10nM, anti-RXR (NR concentration 30 nM, RXRa partner concentration 10 nM)
Summary of the method: as §1

[10] = test system: PPARg:RXRa 90nM:30nM, anti-RXR (NR concentration 90 nM, RXRa partner concentration 30 nM)
Summary of the method: as §1

[11] = test system: PPARg:RXRa DBDmut IVT, anti-RXR (DBD mutation: RXRa K156A/R161A, NR concentration 270 nM, RXRa partner concentration 90 nM)
Summary of the method: as §1

[12] = test system: PPARg:RXRa IVT, anti-PPARg (NR concentration 270 nM, RXRa partner concentration 90 nM)
Summary of the method: as §1

[13] = test system: PPARg DBDmut:RXRa IVT, anti-PPARg (DBD mutation: PPARg1 K132A/R137A, NR concentration 270 nM, RXRa partner concentration 90 nM)
Summary of the method: as §1

[14] = test system: PPARg DBDmut IVT, anti-PPARg (DBD mutation: PPARg1 K132A/R137A, NR concentration 270 nM)
Summary of the method: as §1

[15] = test system: PPARg homodimer (NR concentration 180 nM)
Summary of the method: as §1

[16] = test system: PXR:RXRa (NR concentration 270 nM, RXRa partner concentration 90 nM)
Summary of the method: as §1

[17] = test system: PXR homodimer (NR concentration 270 nM)
Summary of the method: as §1

[18] = test system: RARa:RXR (NR concentration 270 nM, RXRa partner concentration 90 nM)
Summary of the method: as §1

[19] = test system: RARa homodimer (NR concentration 270 nM)
Summary of the method: as §1

[20] = test system: RARb:RXRa (NR concentration 270 nM, RXRa partner concentration 90 nM)
Summary of the method: as §1

Sequence | PBM binding z-score [1] | PBM binding z-score [2] | PBM binding z-score [3] | PBM binding z-score [4] | PBM binding z-score [5] | PBM binding z-score [6] | PBM binding z-score [7] | PBM binding z-score [8] | PBM binding z-score [9] | PBM binding z-score [10] | PBM binding z-score [11] | PBM binding z-score [12] | PBM binding z-score [13] | PBM binding z-score [14] | PBM binding z-score [15] | PBM binding z-score [16] | PBM binding z-score [17] | PBM binding z-score [18] | PBM binding z-score [19] | PBM binding z-score [20]
TCTTGTAGATCAGCAGGTTAATAAAGCTGGCCAA | 0.186 | 0.321 | -0.0562 | 0.223 | -0.339 | 0.462 | -0.26 | 1.38 | 2.55 | 1.7 | 1.69 | 0.368 | 0.134 | 0.645 | -0.332 | 0.185 | -0.721 | 0.556 | 0.0648 | 0.000915
CCGACTGGGGAAAAGGTTACCATACTCAGTACGA | 0.132 | 0.716 | -0.0897 | 1.29 | -0.67 | 3.82 | 6.95 | 7.47 | 6.02 | 8.23 | 0.816 | 2.89 | -0.258 | -0.129 | 1.18 | 0.978 | -0.181 | 1.8 | 0.0679 | 1.59
GGAACGAGGGCAAGTTGATAGTAGAGTTTGATGG | 0.866 | 0.53 | -0.29 | 0.413 | -0.108 | 1.74 | 1.01 | 0.848 | 0.216 | 0.579 | 3.65 | 2.79 | 0.241 | -0.486 | 0.584 | 0.965 | 1.17 | 0.509 | 0.408 | 2.76
ATCCCTAGGTAAAGATAGTTCAGTGAATGCAAAT | 0.139 | 4.49 | 0.337 | 0.881 | 0.0793 | 0.459 | 0.486 | -0.104 | -0.14 | -0.302 | -0.0456 | 0.0928 | 0.379 | 0.507 | 0.544 | 1.12 | 0.666 | 0.665 | 1.04 | 0.863
CCGAATGGGGCAAAGGTTACCATACTCAGTACGA | 1.99 | 1.85 | 0.278 | 2.51 | -0.456 | 4.58 | 9.1 | 7.67 | 7.02 | 7.87 | 2.16 | 4.5 | 0.22 | 0.313 | 1.22 | 2.57 | 0.114 | 3.86 | 0.85 | 2.46
GCTAGCAGGCCATTTTGGTCACTCAATGACGGGC | -0.64 | -0.754 | -1.03 | -0.967 | -0.971 | -0.67 | 0.24 | -0.925 | -0.857 | -0.861 | 0.582 | -0.122 | -1.08 | -1.4 | -1.14 | -0.775 | -0.836 | -0.995 | -1.3 | 0.0531
CGTCCAAGGTCAATGTCAGTGAAAGAGACTCGAA | 6.7 | 4.8 | 0.641 | 3.88 | 1.05 | 5.35 | 4.26 | 4.46 | 1.3 | 2.57 | 2.67 | 3.14 | -0.322 | -0.37 | 2.27 | 3.36 | 1.18 | 3.8 | 0.639 | 4.85
CCGACTGGGGCAACGTTACCATAACGCACAGCCA | -0.667 | -0.521 | -0.397 | -0.465 | -1.01 | 0.0876 | 1.64 | 0.667 | -0.502 | -0.136 | 4.02 | 3.62 | -0.725 | -0.25 | -0.224 | -0.885 | -0.271 | -0.695 | -0.177 | 0.224
CGTCCAAGGTCAATGCTAGGTCAGAGAAAGCATT | 6.97 | 5.95 | 2.67 | 4.32 | 0.8 | 5.25 | 4.39 | 4.86 | 1.59 | 3.76 | 3.57 | 3.92 | 0.456 | -0.0823 | 4.96 | 4.85 | 1.92 | 5.99 | 1.27 | 5.25
CAAACTAGGTCAAGAGGTCAAAGTCCGCTTCCCG | 7.09 | 6.37 | 6.55 | 5.7 | 1.96 | 6.67 | 9.95 | 8.33 | 6.28 | 8.63 | 8.49 | 8.35 | 2.14 | 1.19 | 6.92 | 6.2 | 2.86 | 7.83 | 3.01 | 5.53
ATCGAAAGGTCGCGGTGAGTATAGAGAAAGGGAA | 6 | 4.14 | 0.362 | 3.7 | 0.371 | 5.23 | 4.84 | 4.74 | 1.65 | 3.31 | 0.748 | 2.76 | 0.634 | 0.427 | 1.87 | 3.21 | 0.401 | 3.63 | 0.883 | 4.66
ATCTCTAGGTAACAAGTTCAGGGAAAGAGAGGAC | 1.08 | 1.19 | 0.665 | 1.09 | 1.23 | 1.97 | 1.74 | 2.3 | 1.06 | 1.99 | 3.5 | 3.06 | 1.15 | 2.01 | 1.61 | 1.74 | 1.82 | 1.32 | 1.58 | 1.69
CAAACTAGGTCACGAAACGTCAAAGTCGAATGAC | 4.62 | 3.49 | 0.329 | 2.55 | 0.542 | 5.24 | 9.06 | 7.26 | 5.44 | 7.36 | 8.38 | 9.02 | 2.1 | 1.7 | 2 | 1.76 | 0.0967 | 2.91 | 0.992 | 4.36
AGAATGAGGTTATACGTTGATCAGGGAAGAAAGT | 2.25 | 1.89 | 0.234 | 1.66 | 0.0742 | 3.37 | 2.03 | 2.34 | 1.01 | 1.78 | 2.33 | 2.33 | 1.31 | 1.24 | 1.05 | 1.18 | 0.411 | 1.69 | 0.556 | 1.44
